Among all 290,000 compounds or so, about 27,000 (9.3%) were called active. This is one part of a sample in which actives are shown more often than they occur. Unmarked numbers belong to inactive results. Rule as the data show it: active = inhibition mostly above about 28% (no sharp cut-off); inactive = mostly below about 43%.
assay: A qHTS for Small Molecule Inhibitors of Shiga Toxin; details: Vero cells, Shiga toxin protein synthesis inhibition reporter; at 38.7 µM, stronger effect = higher value; also: 0% is about no effect

SMILES	inhibition
Cc1ccc(OC(=O)c2cc3ccccc3o2)cc1	27.5%
CC(=O)Nc1ccc(/C=C/C(=O)c2ccccc2)cc1	58.1% (active)
O=C(Nc1ccccc1)/C(=C\c1ccco1)NC(=O)c1ccco1	14.3%
Cc1ccccc1NC(=O)CN1C(=O)N/C(=C\c2cccn2-c2cccc(C(=O)O)c2)C1=O	-13.8%
COc1ccc(-c2nn(-c3ccccc3)cc2/C=N/Nc2ccccn2)cc1OC	24.4% (active)
COc1cc2c(C(=O)O)c(C)n(C)c2c2ccccc12	-4.47%
COc1ccccc1N1N=C(c2cccs2)CC1c1ccccc1 (stereo unspecified)	36.3% (active)
Cc1ccc(Nc2nnc(SCc3ccccc3)s2)cc1	78.2% (active)
CC1C(=O)Nc2ccccc2N1C(=O)c1c(F)cccc1F (stereo unspecified)	-5.2%
COc1cccc(NC(=O)CSc2nnc(Cc3ccc(OC)c(OC)c3)o2)c1	-3.46%
O=C(c1cccs1)N1CCN(C(=O)N2CCOCC2)CC1	-6.78%
C=CCOc1cccc(CNCc2cccnc2)c1	29%
CN=C1C=C/C(=N/N=c2\ccn(O)cc2C)C=C1C	20.1% (active)
CC(C)OCCCNC(=O)CNC(=O)c1cccs1	-2.7%
CC(=O)Nc1ccc(C(=O)OCC(=O)Nc2ccc([N+](=O)[O-])cc2C(F)(F)F)cc1	14.6%
CCN(CC)CCCNC(=O)COc1ccc2oc3c(c2c1)CCCC3	-7.61%
CC1CCN(C(=O)CCc2nnc3ccc(NCc4ccco4)nn23)CC1	12.6%
COc1ccc(NC(=O)CSc2nc(SC)ns2)c(OC)c1	69.7% (active)
CC(C)(C)NC(=O)C(=O)NN=C1CCCCCCC1	60.6% (active)
O=C(Nc1ccccc1)c1ccc(NC(=O)c2cccs2)cc1	-21.1%
CCN(C(=O)Cc1c(C(=O)O)n(CC)c2ccccc12)c1ccccc1C	1.61%

SMILES	inhibition
COc1ccc(-c2c(NC(=O)c3ccco3)oc3ccc(Cl)cc3c2=O)cc1	-2.04%
CN1CCN(NC(=O)Nc2ccc(Br)cc2)CC1	24.3%
CC(CCc1ccccc1)NC(=O)c1ccc(Br)o1 (stereo unspecified)	0.792%
C[C@@H](NC(=O)[C@@H]1Cc2ccccc2CN1)C(=O)NC1CCCC1	-1.81%
Cc1ccc(NC(=O)O/N=C/c2cccc([N+](=O)[O-])c2)cc1	70.8% (active)
CCc1ccc(OCC(=O)NCC(c2ccc(Cl)cc2)N2CCCCC2)cc1 (stereo unspecified)	-3.91%
Cc1noc(C)c1CCC(=O)N1CCCC(CO)(Cc2ccccc2)C1 (stereo unspecified)	98.7% (active)
CC1CCCN(S(=O)(=O)c2ccc(-c3ccc(=O)[nH]n3)o2)C1 (stereo unspecified)	-5.12%
CCOC(=O)c1ccc(NC(=S)N2CCN(c3ccccn3)CC2)cc1	-8.31%
CCN(Cc1ccccc1)C(=O)CN1C(=S)NC(C)(C)CC1C (stereo unspecified)	-3.94%
CCOc1ccc(C(=O)Nc2cccc(SC)c2)cc1	47.7% (active)
COc1ccc2c(c1OC)C(=O)c1ccccc1C2=O	16.6%
O=C(CCc1nnc2ccc(NCc3ccco3)nn12)Nc1cc(F)ccc1F	-6.06%
O=C1CCCC(O)=C1N=Nc1ccc(S(=O)(=O)N2CCOCC2)cc1	22.3%
CC1(c2ccc3ccccc3c2)NC(=O)NC1=O (stereo unspecified)	9.07%
COc1ccc2oc(=O)c(C(=O)N3CCCC3)cc2c1	-3.3%
CCOC(=O)c1cnc(SCc2nc(N)nc(Nc3ccc(OC)cc3)n2)nc1N	19.9%
O=C(c1ccc(F)cc1)N1CCCC(C(=O)N2CCCCC2)C1 (stereo unspecified)	4.46%
CN1C(=O)c2ccc(C(=O)Nc3ccc(Br)cn3)cc2C1=O	-3.25%
CC(=O)N1CCN(CC(=O)Nc2ccc(C)c(F)c2)CC1	-1.77%
Cn1c(/C(C#N)=C2/CCCCCN2)nc2ccccc21	9.28%

SMILES	inhibition
COc1ccc(-c2cn(-c3ccc(OC)cc3)c(=S)[nH]2)cc1	38.6%
CC(C)(C)OC(=O)NCCCCCC(=O)N/N=C/c1coc2ccccc2c1=O	69.6% (active)
Brc1ccccc1CN1CCC(Cc2ccccc2)CC1	14.5%
O=C(c1cccnc1)N1CCN(S(=O)(=O)c2cccs2)CC1	-10.5%
COc1cc2ccccc2cc1C(=O)N(CCN(C)C)c1nc2c(F)cccc2s1	-10.4%
COCC1CCCN(Cc2cn[nH]c2-c2cc3ccccc3o2)C1 (stereo unspecified)	56.9%
COc1ccc(OC)c(S(=O)(=O)n2c([N+](=O)[O-])cnc2C)c1	-7.62%
O=C(Nc1ccc2ccccc2c1)Nc1ccc2snnc2c1	1.94%
CC(C)CN(C(=O)c1cccc(S(=O)(=O)N2CCCCC2)c1)C1CCS(=O)(=O)C1 (stereo unspecified)	-6.54%
COc1ccc(C(=O)Nc2ccc3c(c2)OCO3)cc1OC	99% (active)
COc1ccc(-c2noc(COc3ccc(Cl)c(C)c3)n2)cc1	25.5% (active)
COC(=O)[C@H](Cc1ccccc1)NC(=O)N1CC(C)OC(C)C1 (stereo partly specified)	-8.27%
O=C(CN1C(=O)c2cccnc2Oc2ccc(Cl)cc21)Nc1ccc(F)cc1	-1.35%
O=C(Cn1c(COc2ccccc2)nc2ccccc21)Nc1cc(Cl)c(Cl)cc1Cl	3.93%
Cc1ccc(C)c(CN2CCC(CNC(=O)Nc3ccc(C)c(F)c3)CC2)c1	9.21%
Cc1cc(C)cc(OCC(=O)NC(C)c2ccccc2)c1 (stereo unspecified)	16.2%
CC(=O)NC1CCN(CC(=O)Nc2nccs2)CC1	-3.57%
CCS(=O)(=O)C1=NSC2=NC(=O)/C(=C\c3cc(C)n(-c4cccc(OC)c4)c3C)C(=N)N21	21.9%
COC(=O)c1sccc1NC(=O)c1cc(OC)c(OC)c(OC)c1	14.1%

— PubChem BioAssay AID2315 (National Center for Advancing Translational Sciences (NCATS), 2010)
